Results filed as inconclusive are left out. Active and inactive are the calls of the source. Calls come from the whole dose curve; as a rule, active = well fitted curve in the direction sought with a large enough effect; inconclusive = small, poorly fitted or top-dose-only effect, or another doubt; inactive = no such curve, though single readings can be large; an effect the other way counts as inactive or inconclusive.
What was measured:
[1] = Quantitative High-Throughput drug screen in 47 multiple myeloma cell lines against the NCATS MIPE library collection: Karpas417_ECACC cell viability assay (AID 1918961); details: Karpas417 myeloma viability, CellTiter-Glo ATP luminescence, 48 h; viability (% of DMSO): at 45.8 µM (top of the series)
Summary of the method: (§1)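 We plated 500 myeloma cells per well, pinned in MIPE 4.0 compounds, and incubated for 48 hours at 37C. ATP was then quantified with CellTiter-Glo, with DMSO and media-only wells defining 100% and 0%.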

[2] = Quantitative High-Throughput drug screen in 47 multiple myeloma cell lines against the NCATS MIPE library collection: KHM11_PLB cell viability assay (AID 1918962); note: nearly all actives have a fitted effect of over 35% in size
Summary of the method: (§2)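 Primary qHTS used for cherry-picking: cells at 500/well, library compounds for 48 h (37C, 5% CO2), luminescent ATP assay.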

[3] = Quantitative High-Throughput drug screen in 47 multiple myeloma cell lines against the NCATS MIPE library collection: JIM3_ECACC cell viability assay (AID 1918963; note: nearly all actives have a fitted effect of over 35% in size)
Summary of the method: as §2

[4] = Quantitative High-Throughput drug screen in 47 multiple myeloma cell lines against the NCATS MIPE library collection: JIM1_ECACC cell viability assay (AID 1918964)
Summary of the method: as §1

[5] = Quantitative High-Throughput drug screen in 47 multiple myeloma cell lines against the NCATS MIPE library collection: INA6_PLB cell viability assay (AID 1918965; note: nearly all actives have a fitted effect of over 55% in size)
Summary of the method: as §1

[6] = Quantitative High-Throughput drug screen in 47 multiple myeloma cell lines against the NCATS MIPE library collection: JJN3_DSMZ cell viability assay (AID 1918966; note: nearly all actives have a fitted effect of over 50% in size)
Summary of the method: as §1

[7] = Quantitative High-Throughput drug screen in 47 multiple myeloma cell lines against the NCATS MIPE library collection: H1112_PLB cell viability assay (AID 1918967; note: nearly all actives have a fitted effect of over 30% in size)
Summary of the method: as §1

[8] = Quantitative High-Throughput drug screen in 47 multiple myeloma cell lines against the NCATS MIPE library collection: Karpas25_ECACC cell viability assay (AID 1918968; note: nearly all actives have a fitted effect of over 35% in size)
Summary of the method: as §1

[9] = Quantitative High-Throughput drug screen in 47 multiple myeloma cell lines against the NCATS MIPE library collection: KMS12BM_JCRB cell viability assay (AID 1918971); note: nearly all actives have a fitted effect of over 35% in size
Summary of the method: (§3)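 Approved and investigational drugs from MIPE 4.0 were added by pin tool to 500 cells per well. After 48 hours at 37C, ATP-based CellTiter-Glo luminescence indicated remaining viability.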

[10] = Quantitative High-Throughput drug screen in 47 multiple myeloma cell lines against the NCATS MIPE library collection: KMS12PE_JCRB cell viability assay (AID 1918972); note: nearly all actives have a fitted effect of over 30% in size
Summary of the method: as §1

[11] = Quantitative High-Throughput drug screen in 47 multiple myeloma cell lines against the NCATS MIPE library collection: KMS20_JCRB cell viability assay (AID 1918973); note: nearly all actives have a fitted effect of over 45% in size
Summary of the method: as §1

[12] = Quantitative High-Throughput drug screen in 47 multiple myeloma cell lines against the NCATS MIPE library collection: KMS26_JCRB cell viability assay (AID 1918975); note: nearly all actives have a fitted effect of over 45% in size
Summary of the method: as §3

[13] = Quantitative High-Throughput drug screen in 47 multiple myeloma cell lines against the NCATS MIPE library collection: MMM1_PLB cell viability assay (AID 1918976); note: nearly all actives have a fitted effect of over 35% in size
Summary of the method: (§4)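 Plated at 500 cells per well, myeloma lines received MIPE 4.0 compounds by pin tool. Following 48 h culture at 37 °C, CellTiter-Glo luminescence gave viability relative to DMSO and media-only controls.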

[14] = Quantitative High-Throughput drug screen in 47 multiple myeloma cell lines against the NCATS MIPE library collection: MOLP8_DSMZ cell viability assay (AID 1918977); note: nearly all actives have a fitted effect of over 45% in size
Summary of the method: as §4

[15] = Quantitative High-Throughput drug screen in 47 multiple myeloma cell lines against the NCATS MIPE library collection: NCIH929_DSMZ cell viability assay (AID 1918978); note: nearly all actives have a fitted effect of over 35% in size
Summary of the method: as §4

[16] = Quantitative High-Throughput drug screen in 47 multiple myeloma cell lines against the NCATS MIPE library collection: OCIMY1_PLB cell viability assay (AID 1918979); note: nearly all actives have a fitted effect of over 35% in size
Summary of the method: as §4

[17] = Quantitative High-Throughput drug screen in 47 multiple myeloma cell lines against the NCATS MIPE library collection: MM1S_ATCC cell viability assay (AID 1918980); note: nearly all actives have a fitted effect of over 45% in size
Summary of the method: as §4

[18] = Quantitative High-Throughput drug screen in 47 multiple myeloma cell lines against the NCATS MIPE library collection: MM1R_ATCC cell viability assay (AID 1918981); note: nearly all actives have a fitted effect of over 35% in size
Summary of the method: as §4

[19] = Quantitative High-Throughput drug screen in 47 multiple myeloma cell lines against the NCATS MIPE library collection: KMS27_JCRB cell viability assay (AID 1918970); details: KMS27 myeloma cells, CellTiter-Glo ATP viability, 48 h; viability (% of DMSO): at 45.8 µM (top of the series); note: nearly all actives have a fitted effect of over 30% in size
Summary of the method: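 Myeloma cells (500 per well) were exposed to MIPE 4.0 compounds for 48 h at 37 °C, 5% CO2; viability was read as ATP luminescence with CellTiter-Glo, normalized to DMSO-only (100%) and media-only (0%) wells.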

[20] = Quantitative High-Throughput drug screen in 47 multiple myeloma cell lines against the NCATS MIPE library collection: KMS21BM_JCRB cell viability assay (AID 1918974); details: ATP luminescence, 48 h; viability: at 45.8 µM (top of the series)
Summary of the method: as §1

Measured: Potency
Potency is the fitted concentration of half-maximal effect.

COc1cc(C=CC(=O)CC(=O)C=Cc2ccc(O)c(OC)c2)ccc1O
active: [1] 4810 nM | [2] 6050 nM | [3] 4810 nM | [4] 3400 nM | [5] 1520 nM | [6] 13600 nM | [7] 6790 nM | [8] 960 nM | [9] 19100 nM | [10] 7620 nM | [11] 6050 nM | [12] 48100 nM | [13] 38200 nM | [14] 9590 nM | [15] 3400 nM | [16] 21500 nM | [17] 27000 nM | [18] 7620 nM

Cn1cnc(=N)c2[nH]cnc21
active: [1] 23.5 nM | [2] 372 nM | [3] 1050 nM | [4] 93.5 nM | [5] 46.9 nM | [6] 166 nM | [7] 235 nM | [8] 74.3 nM | [19] 59 nM | [9] 105 nM | [11] 52.6 nM | [12] 132 nM | [13] 148 nM | [14] 41.8 nM | [16] 743 nM | [17] 93.5 nM

Cn1c(Nc2ccc(C(F)(F)F)cc2)nc2cc(Oc3ccnc(-c4ncc(C(F)(F)F)[nH]4)c3)ccc21
active: [1] 4180 nM | [2] 18700 nM | [3] 18700 nM | [4] 9350 nM | [5] 20900 nM | [6] 16600 nM | [7] 8330 nM | [8] 3720 nM | [10] 5260 nM | [11] 11800 nM | [20] 5900 nM | [14] 6620 nM | [17] 9350 nM

C=CCNc1c(O)cc2c(O)c1C[C@@H](C)C[C@H](OC)[C@@H](O)[C@@H](C)C=C(C)[C@H](OC(N)=O)[C@@H](OC)C=CC=C(C)C(=O)N2
active: [1] 74.3 nM | [2] 264 nM | [3] 590 nM | [4] 209 nM | [5] 187 nM | [6] 296 nM | [7] 1050 nM | [8] 469 nM | [19] 148 nM | [9] 332 nM | [10] 105 nM | [11] 372 nM | [12] 1320 nM | [13] 8330 nM | [14] 332 nM | [15] 418 nM | [16] 1480 nM | [17] 1180 nM | [18] 526 nM
